Measured values published in PubChem BioAssay (NCI).
Compounds without any hit were thinned out: in the full panel of roughly 79,000, 15% have a hit. The source made the active and inactive calls. Cut-off read from the data, not from the text of the source: active = growth inhibition above about 70%; inactive = the rest.

Key:
[1] = NCI Yeast Anticancer Drug Screen. Data for the wt1 strain (AID 149);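 note: 0% = growth of vehicle-treated wt1 cultures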; details: S. cerevisiae wt1 strain (SPY 50644) growth inhibition, stronger effect = higher value
Procedure, shortened: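 Readout: yeast growth inhibition, normalised to vehicle controls, in the wt1 strain exposed to test compounds.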

[2] = NCI Yeast Anticancer Drug Screen. Data for the rad50EPP+ strain (AID 151);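 note: 0% = growth of vehicle-treated control cultures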; details: S. cerevisiae rad50 mutant strain, stronger effect = higher value
Procedure, shortened: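 rad50EPP+ yeast treated with test compounds. Readout: growth vs vehicle control.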

[3] = NCI Yeast Anticancer Drug Screen. Data for the mgt1 strain (AID 153); details: S. cerevisiae mgt1 mutant growth inhibition, stronger effect = higher value
Procedure, shortened: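 Growth inhibition relative to vehicle controls was scored for the mgt1 yeast strain after compound exposure.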

[4] = NCI Yeast Anticancer Drug Screen. Data for the rad50 strain (AID 155);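 note: 0% = growth of vehicle-only cultures of the same strain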; details: S. cerevisiae rad50 strain growth inhibition, stronger effect = higher value
Procedure, shortened: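 Compounds were tested on a yeast strain with an engineered DNA damage repair alteration; the reported value is growth inhibition normalised to vehicle treatment.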

[5] = NCI Yeast Anticancer Drug Screen. Data for the mec2-1 strain (AID 157); details: S. cerevisiae mec2-1 strain, stronger effect = higher value
Procedure, shortened: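 Growth inhibition is read against vehicle-treated controls after compound exposure of the mec2-1 yeast strain, which is defective in DNA damage repair or cell cycle control.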

[6] = NCI Yeast Anticancer Drug Screen. Data for the rad14 strain (AID 159);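 note: 0% = growth of vehicle-treated control cultures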; details: S. cerevisiae rad14 strain growth inhibition, stronger effect = higher value
Procedure, shortened: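 Compound-treated yeast with a defined DNA-repair lesion; growth inhibition normalised to vehicle-treated cultures.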

[7] = NCI Yeast Anticancer Drug Screen. Data for the sgs1 mgt1 strain (AID 161);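 note: 0% = growth of cultures given vehicle only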; details: S. cerevisiae sgs1 mgt1 strain, stronger effect = higher value
Procedure, shortened: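 Percent growth inhibition was derived by comparing compound-exposed mutant yeast with vehicle-exposed cultures. The strain carries alterations in DNA damage repair.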

[8] = NCI Yeast Anticancer Drug Screen. Data for the CLN2oe strain (AID 163);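 note: 0% = growth of vehicle-only control cultures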; details: S. cerevisiae CLN2oe strain, stronger effect = higher value
Procedure, shortened: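 Compound-treated yeast; growth vs vehicle ctrl = % inhibition. Genetically altered strain (cell-cycle control).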

[9] = NCI Yeast Anticancer Drug Screen. Data for the cln2 rad14 strain (AID 165);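 note: 0% = growth equal to vehicle treated cultures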; details: S. cerevisiae cln2 rad14 strain, stronger effect = higher value
Procedure, shortened: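 Growth inhibition, relative to vehicle-treated controls, is the read-out. The test organism is a yeast strain with defined genetic alterations, cln2 rad14.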

[10] = NCI Yeast Anticancer Drug Screen. Data for the bub3 strain (AID 167); details: S. cerevisiae bub3 mutant strain, stronger effect = higher value
Procedure, shortened: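 Growth of a checkpoint-deficient yeast mutant is measured after compound exposure. Values represent inhibition relative to vehicle.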

[11] = NCI Yeast Anticancer Drug Screen. Data for the wt2 strain (AID 169);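 note: 0% = growth of vehicle-treated yeast cultures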; details: S. cerevisiae wt2 strain growth inhibition, stronger effect = higher value
Procedure, shortened: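 Compound exposure of yeast; growth compared with vehicle controls; inhibition reported.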

[12] = NCI Yeast Anticancer Drug Screen. Data for the sgs1 strain (AID 173);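 note: 0% = growth of vehicle-only control cultures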; details: S. cerevisiae sgs1 mutant, stronger effect = higher value
Procedure, shortened: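 Compounds applied to genetically altered yeast; growth compared with vehicle-treated cultures to give % inhibition.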

[13] = NCI Yeast Anticancer Drug Screen. Data for the mlh1 rad18 strain (AID 175); details: S. cerevisiae mlh1 rad18 strain growth inhibition, stronger effect = higher value
Procedure, shortened: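 Cells of a genetically altered yeast strain, deficient in DNA damage repair, were treated with compound. Their growth was then compared with that of vehicle-treated cultures to give inhibition.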

[14] = NCI Yeast Anticancer Drug Screen. Data for the rad18 strain (AID 177); details: S. cerevisiae rad18 mutant growth inhibition, stronger effect = higher value
Procedure, shortened: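 Compounds are applied to a repair-deficient yeast strain, and growth is compared with that of vehicle-treated cultures to give percent inhibition.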

[15] = NCI Yeast Anticancer Drug Screen. Data for the rad52 strain (AID 147);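 note: 0% = growth of vehicle-treated control cultures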; details: S. cerevisiae rad52 mutant growth inhibition, stronger effect = higher value
Procedure, shortened: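 DNA repair-defective yeast; compound exposure; growth scored against vehicle controls.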

[16] = NCI Yeast Anticancer Drug Screen. Data for the mlh1 strain (AID 171);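 note: 0% = growth of vehicle-treated control cultures of the same strain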; details: S. cerevisiae mlh1 strain growth inhibition, stronger effect = higher value
Procedure, shortened: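 Compounds are applied to a genetically altered yeast strain, and its growth is compared with that of vehicle-treated cultures to give percent inhibition.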

[17] = at 5.0 µM (retest, dose inferred, filed as 0.5)
[18] = at 50.0 µM (retest, dose inferred, filed as 5.0)

Measured: growth inhibition

CN(C)CCNCCCNc1c2ccccc2nc2cccc([N+](=O)[O-])c12
active: [2]; at 33.0 µM 90% | [2]; at 100.0 µM 95% | [4]; at 33.0 µM 88% | [4]; [18] 93% | [4]; at 50.0 µM 80.8% | [4]; at 100.0 µM 94% | [5]; at 33.0 µM 91% | [5]; [18] 98% | [5]; at 50.0 µM 78.7% | [5]; at 100.0 µM 95% | [6]; at 11.0 µM 92% | [6]; at 33.0 µM 97% | [6]; at 100.0 µM 97% | [7]; [17] 73% | [7]; [18] 95% | [7]; at 50.0 µM 79.7% | [8]; at 100.0 µM 81% | [9]; [17] 80% | [9]; [18] 97% | [9]; at 50.0 µM 97.5% | [10]; [18] 72% | [10]; at 100.0 µM 80% | [11]; at 100.0 µM 91% | [12]; at 11.0 µM 76% | [12]; at 33.0 µM 84% | [12]; at 100.0 µM 89% | [13]; [17] 73% | [13]; [18] 97% | [13]; at 50.0 µM 88.7% | [14]; at 1.2 µM 88% | [14]; at 3.7 µM 94% | [14]; at 11.0 µM 96% | [14]; at 33.0 µM 96% | [14]; at 100.0 µM 96%
inactive: [1]; at 1.2 µM -14% | [1]; at 3.7 µM 9% | [1]; at 11.0 µM 11% | [1]; at 33.0 µM 20% | [1]; at 100.0 µM 50% | [2]; at 1.2 µM 9% | [2]; at 3.7 µM 26% | [2]; at 11.0 µM 69% | [3]; at 1.2 µM 4% | [3]; at 3.7 µM 18% | [3]; at 11.0 µM 20% | [3]; at 33.0 µM 26% | [3]; at 100.0 µM 58% | [4]; at 1.2 µM 9% | [4]; at 3.7 µM 39% | [4]; [17] 17% | [4]; at 11.0 µM 61% | [5]; at 1.2 µM 22% | [5]; at 3.7 µM 18% | [5]; [17] 17% | [5]; at 11.0 µM 50% | [6]; at 1.2 µM -2% | [6]; at 3.7 µM 46% | [8]; at 1.2 µM -2% | [8]; at 3.7 µM -4% | [8]; at 11.0 µM 2% | [8]; at 33.0 µM 22% | [10]; at 1.2 µM -5% | [10]; at 3.7 µM -11% | [10]; [17] -12% | [10]; at 11.0 µM -11% | [10]; at 33.0 µM 6% | [10]; at 50.0 µM -3.8% | [11]; at 1.2 µM 0% | [11]; at 3.7 µM 1% | [11]; at 11.0 µM 11% | [11]; at 33.0 µM 33% | [12]; at 1.2 µM 31% | [12]; at 3.7 µM 58%

N#CC1OB(O)c2ccccc21 (stereo unspecified)
active: [4]; [18] 81%
inactive: [15]; at 1.2 µM -9% | [15]; at 3.7 µM -6% | [15]; at 11.0 µM -5% | [15]; at 33.0 µM -5% | [15]; at 100.0 µM 3% | [2]; at 1.2 µM -2% | [2]; at 3.7 µM 4% | [2]; at 11.0 µM 4% | [2]; at 33.0 µM 17% | [2]; at 100.0 µM 26% | [3]; at 1.2 µM -7% | [3]; at 3.7 µM -4% | [3]; at 11.0 µM -2% | [3]; at 33.0 µM 0% | [3]; at 100.0 µM -3% | [4]; at 1.2 µM -13% | [4]; at 3.7 µM -10% | [4]; [17] -126% | [4]; at 11.0 µM 4% | [4]; at 33.0 µM 10% | [4]; at 50.0 µM 58.2% | [4]; at 100.0 µM 11% | [5]; at 1.2 µM 1% | [5]; at 3.7 µM 0% | [5]; [17] -51% | [5]; at 11.0 µM 3% | [5]; at 33.0 µM 1% | [5]; [18] -27% | [5]; at 50.0 µM 27.9% | [5]; at 100.0 µM -7% | [6]; at 1.2 µM -3% | [6]; at 3.7 µM 0% | [6]; at 11.0 µM -2% | [6]; at 33.0 µM -2% | [6]; at 100.0 µM 1% | [7]; [17] -61% | [7]; [18] -2% | [7]; at 50.0 µM 27.1% | [8]; at 1.2 µM 0% | [8]; at 3.7 µM -2% | [8]; at 11.0 µM 1% | [8]; at 33.0 µM -7% | [8]; at 100.0 µM -2% | [9]; [17] -57% | [9]; [18] -42% | [9]; at 50.0 µM 21% | [10]; at 1.2 µM -11% | [10]; at 3.7 µM -10% | [10]; [17] -64% | [10]; at 11.0 µM -6% | [10]; at 33.0 µM -10% | [10]; [18] -36% | [10]; at 50.0 µM 69.7% | [10]; at 100.0 µM -4% | [16]; at 1.2 µM 7% | [16]; at 3.7 µM -5% | [16]; at 11.0 µM -6% | [16]; at 33.0 µM -6% | [16]; at 100.0 µM -7% | [12]; at 1.2 µM 1% | [12]; at 3.7 µM 1% | [12]; at 11.0 µM 2% | [12]; at 33.0 µM 1% | [12]; at 100.0 µM 1% | [13]; [17] -115% | [13]; [18] 7% | [13]; at 50.0 µM 60.9% | [14]; at 1.2 µM -4% | [14]; at 3.7 µM -1% | [14]; at 11.0 µM 1% | [14]; at 33.0 µM 2% | [14]; at 100.0 µM 6%
